Giardia FBPA inh: Giardia lamblia aldolase inhibition; purified Giardia FBPA; Potency, µM (doses to about 59.6 µM), for the others: at the top dose activity, negative = inhibition, hits mostly inhibitors; 290,000 tested, 0.71% active; A8B2U2; also: % is scaled to controls: 0 for no effect and ±100 for the full control effect; nearly all actives have a fitted effect of over 55% in size
Target sequence (A8B2U2 whole entry, looked up): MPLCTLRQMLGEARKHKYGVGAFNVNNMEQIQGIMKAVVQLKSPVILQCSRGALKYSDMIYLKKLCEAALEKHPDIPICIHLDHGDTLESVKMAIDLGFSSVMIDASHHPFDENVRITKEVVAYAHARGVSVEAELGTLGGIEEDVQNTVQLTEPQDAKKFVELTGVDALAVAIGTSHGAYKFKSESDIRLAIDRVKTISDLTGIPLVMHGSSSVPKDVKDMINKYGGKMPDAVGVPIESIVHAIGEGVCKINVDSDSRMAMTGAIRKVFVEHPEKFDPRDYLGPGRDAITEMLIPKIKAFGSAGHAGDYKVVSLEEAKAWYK
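40 nM FBPA preincubated 10 min at RT with compound (up to 57.5 uM final), then substrate plus GAPDH/TPI/NAD/arsenate coupling and diaphorase/resazurin added. Fluorescence read after 20 min at RT, 525/598 nm.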
Sm TGR inh: S. mansoni TGR enzyme inhibition; Q962Y6; purified TGR, DTNB reduction, TNB absorbance 405 nm; Potency, µM (top dose mostly 114 µM), for the others: top-dose activity change, negative = inhibition, actives largely listed as inhibitors; 360,000 tested, 3% active; AID 485364; also: % is scaled to controls: 0 for no effect and ±100 for the full control effect; nearly all actives have a fitted effect of over 60% in size
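First, TGR (20 nM dispensed) and NADPH were mixed with compound. Second, a 15 min room-temperature incubation followed. Third, further NADPH and then DTNB were added to start the reaction. Finally, TNB absorbance was monitored kinetically.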
RE007 growth inh: less growth of the S. pombe RE007 Vpr strain; AID 651644; S. pombe RE007 Vpr strain, BacTiter-Glo ATP luminescence, 24 h; 360,000 tested, 0.21% active; Potency, µM (titrated, usually from 92.2 µM), inactives show top-dose activity change, negative = less growth, actives largely listed as inhibitors; active = well fitted falling curve with a large enough effect; inconclusive = small, poorly fitted or top-dose-only effect; inactive = no such curve, though single readings can be large or run the other way; also: % is scaled to controls: 0 for no effect and ±100 for the full control effect; nearly all actives have a fitted effect of over 50% in size
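Fission yeast RE007 carrying one integrated HIV-1 vpr copy, seeded at OD 0.01 in PMG+AL medium with 23 nL pinned compound. Grown 24 h at 30 degrees; viability read by BacTiter-Glo luminescence after 5 min.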
LmPK inh: LmPK (Leishmania mexicana) enzyme inhibition. Q27686. Potency, µM (top dose mostly 57.5 µM), without a hit: at the highest dose activity change, negative = inhibition, most hits filed as inhibitors. 290,000 tested, 0.37% active. AID 1721. purified LmPK, Kinase-Glo ATP luminescence, 1 h; also: % is scaled to controls: 0 for no effect and ±100 for the full control effect
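qHTS format; LmPK 0.1 nM; substrates PEP 0.5 mM and ADP 0.1 mM. One-hour room-temperature incubation, then coupled luciferase luminescence; 0.5 nM enzyme wells mark activation.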
Tb PYK inh: inhibitors of Trypanosoma brucei pyruvate kinase; Potency, µM (titrated, usually from 76.8 µM), without a hit: at the top dose activity, negative = inhibition, actives largely listed as inhibitors; AID 624173; TbPYK enzyme, Kinase-Glo Plus ATP luminescence, 45 min; 410,000 tested, 0.12% active; Q57TT1; also: % is scaled to controls: 0 for no effect and ±100 for the full control effect; nearly all actives have a fitted effect of over 50% in size
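Enzyme and substrate buffer are dispensed first and compound is pin-transferred. ADP at 130 uM final then starts the reaction, which runs 45 min at room temperature. Detection reagent is added for 10 min before luminescence is imaged.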
NS1 function inh: inhibitors of influenza NS1 protein function | Potency, µM (doses to about 46.1 µM), for the others: at the top dose activity, positive = more growth | 270,000 tested, 0.4% active | AID 2326; calls by dose curve; also: actives are rising curves; nearly all actives have a fitted effect of over 50% in size
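Read-out: OD600 growth recovery of NS1-expressing budding yeast. Cells grown overnight at 30C in -URA glucose medium, washed, resuspended and diluted 1:100 in 2% galactose assay medium, pH 6.0. Same strain lacking NS1 served as positive control.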
Numbers without * were called inactive; ? = inconclusive; . = not tested or not shown; ! = not confirmed by another sample; [ ] = remark or other dose. In the library only some 3.5% were active in any assay of this set; here they are far more common. Unless noted, calls follow the shape of the dose curve; as a rule, active = well fitted curve in the direction sought with a large enough effect; inconclusive = small, poorly fitted or top-dose-only effect, or another doubt; inactive = no such curve, though single readings can be large; an effect the other way counts as inactive or inconclusive. Potency is read from the fitted curve at half-maximal effect.

SMILES | Giardia FBPA inh | Sm TGR inh | RE007 growth inh | LmPK inh | Tb PYK inh | NS1 function inh
O=C(/C=C/c1ccc(O)cc1)c1ccc(NC2=C(N3CCCCC3)C(=O)c3ccccc3C2=O)cc1 | ? | 25µM* | -6% | -19% | -7% | 26%
CN(C)c1ncc2ncc(=O)n(Cc3cccs3)c2n1 | 1% | . | . | . | -7% | .
CCN1CCOC(=O)C1CC(=O)Nc1ccccc1C(F)(F)F (stereo not given) | . | 10µM* | . | . | 0% | .
Cn1ccc2cc(S(=O)(=O)N3CCN(C(=O)Nc4cccc(F)c4)CC3)ccc21 | . | 3% | . | . | -1% | .
O=[N+]([O-])/C(C(Cl)=C(Cl)Cl)=C(/NC1CC1)Sc1ccccc1 | ? | 4µM* | -6% | 0% | -11% | .
CCn1c(SCC(=O)Nc2sc3c(c2C#N)CCCC3)nnc1-c1ccco1 | 0% | ? | -15% | 6% | -20% | 5%
COc1ccc(NC(=S)NC(=O)CC(C)C)c(OC)c1 | 0% | 40µM* | -13% | -4% | -9% | .
O=C1COc2ccc(C(=O)COC(=O)c3ccc([N+](=O)[O-])cc3Cl)cc2N1 | . | 40µM* | 7% | . | -4% | .
CN(Cc1ccccc1)C(=O)C1CCN(S(=O)(=O)Cc2ccccc2)CC1 | . | -8% | . | . | -4% | .
COc1ccc(NC(=O)N2CCc3nc(COc4ccccc4)c4c(c3C2)CO[C@@H](C)C4)cc1 | 0%[12.9 µM] | . | . | -4%[11.5 µM] | . | .
O=C1c2cccc3c(O)ccc(c23)C(=O)N1c1ccc(Cl)cc1 | ? | 25µM* | 34% | -1% | -6% | 17%
CC(C)(C)c1cc(C(=O)CCN2CCOCC2)cc(C(C)(C)C)c1O | -7% | 3.5µM* | 8% | 0% | 5% | -61%
Cc1cccc(/C(N)=N/OC(=O)c2ccc(Br)o2)c1 | -5% | 2% | ? | -23% | -17% | -19%
CCOC(=O)NC1(NC(C)C)Oc2ccccc2O1 | -5% | 45µM* | 9% | -2% | 5% | 1%
O=C(/C=C/c1ccccc1)Nc1nc(-c2cccs2)ns1 | . | 11% | . | . | 20% | .
COc1ccc(CNC(=O)c2ccc3c(c2)N(Cc2c(F)cccc2Cl)C(=O)CS3)cc1 | . | 1% | . | . | 5% | .
O=C(NC1CCCCC1)C(c1ccccc1)N(Cc1ccco1)C(=O)c1csnn1 (stereo not given) | -4% | -36% | 4% | 5% | 0% | 10%
Oc1cc2c(cc1CN1CCN(c3ccccc3F)CC1)OCO2 | 0% | 1µM* | -13% | 13% | 4% | 15%
CN(C)c1ccc(/C=C/C=C2/C(=O)NC(=O)N(c3ccccc3)C2=O)cc1 | -21% | ? | -21% | 13µM* | ? | -2%
O=C1C(=O)c2ccccc2C(O)=C1CC=C(Cl)Cl | . | . | ? | . | 2% | .
O=C1C(=Cc2ccco2)CCCC1=Cc1ccco1 | . | . | -6% | . | -12% | .
Cc1c(Cl)cccc1NC(=O)Nc1ccc2snnc2c1 | . | -4% | . | . | -5% | .
CC(=NNC(=S)N1CCN(c2ccccn2)CC1)c1nccs1 | . | . | 35µM* | . | ? | .
CC1=CC(C)(C)N2C(=O)C(=Nc3ccc(O)cc3)c3cccc1c32 | 13µM* | 10µM* | -16% | -12% | -14% | -48%
CCOc1ccccc1NS(=O)(=O)c1cnc(N)nc1 | . | -10% | . | . | 4% | .
SMILES | Giardia FBPA inh | Sm TGR inh | RE007 growth inh | LmPK inh | Tb PYK inh | NS1 function inh
Cc1c([N+](=O)[O-])c(C(=O)Nc2ccc3c(c2)OCCO3)nn1C | 4% | -24% | -9% | 14µM* | ? | 4%
CCCOC(=O)c1cccc(NC(=O)c2cccnc2)c1 | 0% | 12%[11.4 µM] | -3% | 12% | -7% | -18%
CCOc1ccc(C(=O)Nc2cccc(C(=O)OCc3cc(=O)n4cc(C)sc4n3)c2)cc1 | . | 3% | . | . | 2% | .
CCOC(=O)CNC(=O)CSc1nnc(-c2ccco2)n1Cc1ccco1 | -2% | 25µM* | 14% | 2% | ? | ?
CC1CN(C(NC(=O)c2ccccc2)C(Cl)(Cl)Cl)CC(C)O1 (stereo not given) | 4% | 20µM* | 1% | 0% | 0% | .
CCN1C(=O)N(CC)C(=O)C2(Cc3ccccc3N3CCN(c4ccccc4)CC32)C1=O (stereo not given) | -14% | 45µM* | 0% | 7% | -1% | 13%
C(=C\n1nnc2ccccc21)/c1ccc[nH]1 | . | 25µM* | -11% | . | 8% | .
CC(=O)N1CCN(C(=O)c2ccco2)CC1 | -4% | -11% | -4% | 0% | 2% | 3%
Cc1cc(Nc2cccc(Cl)c2C)n2nc(Cc3ccccc3)nc2n1 | . | 2% | . | . | -1% | .
Cc1nn(C)cc1CN(C)C(=O)c1cc2nc(-c3ccco3)cc(C(F)(F)F)n2n1 | -20% | 35µM* | 8% | 19% | 1% | ?
CSc1ccc(CCNC(=O)c2c(C)nn(-c3ccc(F)cc3)c2-n2cccc2)cc1 | . | 4% | . | . | 1% | .
Cc1ccc(-c2cc(C(=O)Nc3cccc(S(=O)(=O)N(C)C)c3)c3ccccc3n2)o1 | -8% | 22µM* | -11% | 2% | ? | -1%
CCOC(=O)c1cccc(NC(=O)c2cc3c(=O)n(C)c4ccccc4c3n2C)c1 | . | 3% | . | . | -12% | .
CCOC(=O)c1cnc2c(Cl)c(Cl)ccc2c1NCCN1CCOCC1 | -11% | 40µM*! | -24% | 5% | 6% | -6%
O=C(Nc1cccc2nsnc12)c1ccc(-c2cccc(Cl)c2)o1 | ? | 6.3µM* | ? | 1% | -5% | 20%
Cc1ccc(C(=O)OCC(=O)Nc2ncc(Cl)cc2Cl)cc1NC(=O)c1ccco1 | 2% | 45µM* | 2% | 2% | -4% | -1%
COC(=O)C(CC(=O)c1ccc(C)cc1)n1nc(C)cc1C (stereo not given) | -3% | 13µM* | -12% | 0% | -3% | 12%
O=C(NCC(c1ccc2c(c1)OCO2)N1CCOCC1)c1ccc(F)cc1 (stereo not given) | . | -3% | . | . | -3% | .
O=C(NNC1CC(=O)N(c2ccc(Br)cc2)C1=O)c1cccs1 (stereo not given) | 3% | ? | 10% | 3% | 4% | -2%
NC(N)=NS(=O)(=O)c1ccc(NC(=S)NC(=O)/C=C/c2ccccc2)cc1 | -4% | 89µM* | 0% | 5% | -12% | 16%
